This passage reports cytotoxicity results from PubChem BioAssay AID430 (Sanford-Burnham Center for Chemical Genomics, 2006).

Out of some 63,000 compounds screened, about 1,100 (1.7%) were called active. Shown is part of a subset that was picked to be rich in actives. Measured potencies and affinities stand elsewhere. A number with no mark means an inactive call. Rule as the data show it: active = cytotoxicity above about 50%; inactive = the rest.

This experiment in a line: HPDE-C7 pancreatic duct cell viability loss – fluorescence, HTS (AID 430).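 Also: cells exposed to compound for 48 hours before viability readout; 0% = vehicle and 100% = reference cytotoxic drug.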 The conditions noted are these: HPDE-C7 pancreatic duct cells viability, at 10 µM, stronger effect = higher value.
Turning to `COc1ccc(-c2noc(C)c2-c2ccc3ccccc3n2)c(O)c1`, the cytotoxicity was 48.2%. For `O=C(Nc1ccc(C(F)(F)F)cc1Cl)c1ccc(Cn2cc(Br)cn2)o1` the value was 63.2% (active); for `CCOc1ccc(NS(=O)(=O)c2ccc(SC)cc2)cc1`, 7.2%.

For `NC(=O)c1cc2ccc(O)cc2oc1=Nc1ccccc1`, the cytotoxicity was 5.3%. On to `O=C(CSc1nnc(-c2ccco2)o1)NC1CC2CCC1C2` (centres undefined), for which the cytotoxicity was -3.3%.

Regarding `NC(=O)c1cc2ccc(O)cc2oc1=NCc1ccccc1`, the cytotoxicity was -0.1%. `COc1ccc(NC(=O)Cn2cnc3c(cnn3-c3ccc(C)c(C)c3)c2=O)c(OC)c1`: the cytotoxicity is -1.2%. In the case of `C=CCn1c(SCC(=O)NC(=O)NCc2ccco2)nc2sc(C)c(C)c2c1=O`, the cytotoxicity was -0.5%. `COc1cc(/C=N/n2nnnc2N)ccc1O`: the cytotoxicity was 3.8%. For `C=C(C)COc1ccc(-c2nc(N)ncc2-c2ccc(OC)cc2)c(O)c1` the value was 70.7% (active); for `C=CCn1c(N)cc(=O)nc1SCC(=O)Nc1ccccc1`, -16%. For `CN(CCc1ccccn1)Cc1ccc(Cl)cc1Cl`, the cytotoxicity was 3.3%. For `Cc1nc(N)sc1-c1csc(Nc2ccccn2)n1` the value was -12.4%; for `Cc1ccc(C(=O)c2coc3ccc(O)c(CN4CCN(C)CC4)c23)cc1`, -5.9%.

For `O=C(CS(=O)(=O)c1ccccc1)N1CCCCCC1`, the cytotoxicity was -5.2%.

Take `O=C(NCc1ccc(F)cc1)c1noc2c1CCCC2`: the cytotoxicity was -10.3%.

With `COc1cc(OC)nc(NC(=O)COC(=O)C2CCCCC2)n1`, the cytotoxicity was 8.7%. Regarding `COc1ccc2nc(NC(=O)CN(c3ccc(C)cc3)S(=O)(=O)c3c(C)nn(C)c3C)sc2c1`, the cytotoxicity was 10.7%.

As for `O=C(CCNS(=O)(=O)c1cccs1)NCc1ccco1`, the cytotoxicity was -2.8%. The same measure for `CCn1c2ccccc2c2cc(Nc3cc(C)nc4ncnn34)ccc21`: 64.5% (active); for `N#C/C(=C(/O)COC(=O)c1ccc2c(c1)OCCO2)c1nc2ccccc2[nH]1`: 24.1%; for `Cc1noc(C)c1S(=O)(=O)NC1CCN(Cc2ccccc2)CC1`: 1.4%. Regarding `CCCCc1ccc(NC(=O)OC)cc1`, the cytotoxicity is -16.3%. The same measure for `N#CC1=C2SCC(O)(c3ccccc3)N2C(=O)CC1c1ccccc1` (centres undefined): 70% (active); for `COC(=O)c1ccc(-c2nc3ccccc3o2)cc1`: -9.2%; for `O=C(O)CSc1cccc2cccnc12`: -7.9%. On to `Cn1cc(C(=O)NC2CCCCCC2)c(=O)c2cc(S(=O)(=O)N3CCCC3)ccc21`, for which the cytotoxicity was -2.6%. For `Cc1ccc2c(c1)N(CCCC(=O)NCC1COc3ccccc3O1)C(=O)CO2` (centres undefined) the value was -5.2%. In the case of `Cc1ccc(-c2nn3c(C)nnc3s2)cc1NC(=O)c1ccc(OC(C)C)cc1`, the cytotoxicity was -1%. For the molecule `Cc1nc2ccccc2c2oc(C(=O)N3CCc4ccccc43)cc12`, the cytotoxicity was 0.3%.

On to `Cc1sc2nc3n(c(=O)c2c1C)CCCS3`, for which the cytotoxicity was 3.5%. For `CCC(C)(C)n1nnnc1C(c1cc2ccc(OC)cc2[nH]c1=O)N1CCc2ccccc21` (centres undefined) the value was 50.8% (active); for `CCN(CC)C(=O)CSc1nnc(-c2cnccn2)n1-c1ccccc1`, -10.7%; for `CCCOc1ccccc1C1CC(=O)NC2=C1C(=O)CCC2` (centres undefined), 47.3%.

Regarding `CCC(=O)Nc1ccc(F)c(Cl)c1`, the cytotoxicity was -11.3%.

As to `COc1ccc(OC)c(C2C=C(c3ccc(C)c(C)c3)Nc3nnnn32)c1` (centres undefined), the cytotoxicity is 10.4%. For `CC(=O)Nc1cc(C(F)(F)F)ccc1N1CCOCC1` the value was 14.9%; for `COc1ccccc1N1CCN(c2cc(N3CCCC3)nc(C)n2)CC1`, 2.7%. Take `Cc1ccc(-c2cc(-c3ccccc3Cl)c(C#N)c(N)n2)o1`: the cytotoxicity was 11.3%. Turning to `COc1ccc(NS(=O)(=O)c2cc(C)ccc2OC)cc1OC`, the cytotoxicity is 10.3%. Take `Cc1nn(C)c(C)c1CNC(=O)c1nn2c(c1Cl)NC(c1cccs1)CC2C(F)(F)F` (centres undefined): the cytotoxicity is -0.2%. Take `Cc1ccccc1Cn1c(=O)n(CCCC(=O)NCc2ccco2)c(=O)c2ccccc21`: the cytotoxicity is -24.1%. With `Oc1ccccc1-c1cc(C(F)(F)C(F)F)[nH]n1`, the cytotoxicity was -15.5%. In the case of `CCSc1nnc(NC(=O)CSc2nnc(Cc3cccn3C)n2-c2ccc(F)cc2)s1`, the cytotoxicity is 65.6% (active). Regarding `Cc1ccc(-c2cc(C(F)F)nc(NCc3cccnc3)n2)cc1`, the cytotoxicity was 28.4%. With `COC(=O)CC(=O)CSc1nc2c(cc1C#N)CCCCC2`, the cytotoxicity was 10.3%.

For the molecule `Cc1nn(-c2nc3ccccc3s2)c(N)c1-c1ccccc1`, the cytotoxicity was 6.1%.

On to `COc1cc(Cl)c(S(=O)(=O)n2cnc(C)c2)cc1Cl`, for which the cytotoxicity was -0.2%. For `O=C(Oc1ccc2c(c1)OCO2)c1cc2c(s1)CCC2` the value was 56.8% (active). For `Cc1cc(Nc2ccccc2)n(-c2nc3ccccc3[nH]2)n1` the value was 4%; for `CCCCCCc1cc2cc(-c3nnc(-c4ccccc4O)o3)c(=O)oc2cc1O`, 62.7% (active).

With `CCc1nc2ccc(C(=O)NCc3ccco3)cc2nc1CC`, the cytotoxicity was 1.5%. For `COc1cccc(C2=CC(c3ccc(OC)c(OC)c3OC)n3nnnc3N2)c1` (centres undefined) the value was -3.9%. As for `C=C(C)CSc1nc2nc(C)cc(C)n2n1`, the cytotoxicity is 9.4%. `O=C(O)c1cc(-c2ccccc2)nc2ccccc12`: the cytotoxicity is -1.2%.

`Cc1ccccc1Cn1ccc(NC(=O)c2cc3nc(-c4ccco4)cc(C(F)(F)F)n3n2)n1`: the cytotoxicity was 53% (active).

For the molecule `CN1CCN(C2=NC3(CCCC3)C(C#N)C(=O)N2)CC1` (centres undefined), the cytotoxicity is 23.5%. Regarding `O=C(COC(=O)C1c2ccccc2Oc2ccccc21)NC1CCS(=O)(=O)C1` (centres undefined), the cytotoxicity was -3.2%. Consider `CCn1c(SCC(=O)Nc2nc3ccccc3s2)nnc1-c1ccc(OC)cc1`, for which the cytotoxicity is 58.5% (active).

On to `Cc1nc2cc(C(F)(F)F)ccc2n1C1CCN(CC(=O)N2CCOCC2)CC1`, for which the cytotoxicity is 1.2%.

With `O=C(NCc1cccnc1)c1ccc(COc2ccccc2Br)o1`, the cytotoxicity was 13.1%. For `Cc1cc2cc(C(c3nnnn3Cc3ccco3)N3CCc4ccccc4C3)c(=O)[nH]c2cc1C` (centres undefined) the value was -4.7%; for `Cc1cc(C)c(C#N)c(SCS(=O)Cc2ccc(Cl)cc2)n1` (centres undefined), 50.3% (active). As to `Cc1ccc(CNC(=O)c2cn(C3CCCCC3)c(=O)c3c2c2ccccc2n3C)o1`, the cytotoxicity is -4%. The same measure for `O=c1c(C=NCCCn2ccnc2)c(-c2ccccc2)[nH]n1-c1nc2ccccc2s1`: 57.5% (active). The same measure for `CCOC(=O)C1=C(N)n2c(s/c(=C\c3ccco3)c2=O)=C(C(=O)OC(C)C)C1c1ccco1` (centres undefined): -11.9%; for `Cc1cnc(C(=O)Nc2ccc(N3CCOCC3)cc2)cn1`: 1.3%. `Cc1ccc2c(c1)[nH]c1c(N3CCN(Cc4ccccc4)CC3)ncnc12`: the cytotoxicity is 82.2% (active). For the molecule `CC1(C)Cc2cccc(OCC(=O)N3CCN(S(=O)(=O)c4ccccc4)CC3)c2O1`, the cytotoxicity was -2.1%. On to `COC(=O)c1sc(N)c(C(=O)OC)c1COC(=O)c1c(C)noc1C`, for which the cytotoxicity was 64.9% (active).

Regarding `COc1ccc(-c2nnc(NC(=O)c3cc(Cl)ccc3Cl)o2)cc1`, the cytotoxicity is 33.1%. The same measure for `Cc1nnc(SCc2cc(=O)[nH]c(Nc3nc(C)c4ccccc4n3)n2)s1`: -0.8%. The same measure for `O=c1[nH]c2ccccc2cc1-c1noc(-c2cccnc2)n1`: 6.4%. The same measure for `CC(OC(=O)C1CCN(S(=O)(=O)c2ccccc2)CC1)C(=O)Nc1ncc(Cl)cc1Cl` (centres undefined): -0.7%; for `COc1ccccc1-c1nnc2sc(-c3ccc(N(C)C)cc3)nn12`: 44.4%; for `N#CCCS(=O)(=O)c1nnnn1-c1ccccc1`: 64.6% (active). With `CCOc1c(OC)cccc1C1CC(=O)Nc2cc3c(cc21)OCCO3` (centres undefined), the cytotoxicity is 13.7%. For `N#C/C(C(N)=O)=c1/ccc2c(c1)N1C3=C(CCCC3)CC3CCCCC31N=2` (centres undefined) the value was 77.9% (active). Consider `CCc1n[nH]c2c1/C(=N\O)CC(c1ccccc1)C2` (centres undefined), for which the cytotoxicity was -1.4%. For `CCOc1ccccc1NC(=O)CSc1nnc(CNC(=O)c2ccco2)o1` the value was 6.4%; for `CC(C)OC(=O)CSc1nnc(-c2cnccn2)n1-c1ccc(Cl)cc1`, 9.2%.

On to `Cc1ccc(N(CC(O)CN(C)C)S(=O)(=O)c2ccccc2)cc1` (centres undefined), for which the cytotoxicity is 3.3%. Consider `Nc1nonc1-c1nc2ccccc2n1CC(=O)NC1CCCC1`, for which the cytotoxicity is 0%.

For `N#CCSc1nc2cc(C(=O)N3CCC(C(N)=O)CC3)ccc2c2nc3ccccc3n12`, the cytotoxicity was 75.7% (active). Take `COc1cccc(-c2nc(NCC3CCCO3)c3ccccc3n2)c1O` (centres undefined): the cytotoxicity is 52.2% (active). Take `COc1ccccc1Oc1cc(C#N)c(C#N)cc1-n1nnc2ccccc21`: the cytotoxicity was -8.8%.

As to `Cc1ccc(S(=O)(=O)c2c(N)n(/N=C/c3ccco3)c3nc4ccccc4nc23)cc1C`, the cytotoxicity was 11.7%. For `CCCn1c(C)nc2c(c1=O)c1nc3ccccc3nc1n2CCC1=CCCCC1` the value was -0.4%; for `COc1ccc(S(=O)(=O)N(CC(=O)N2CCOCC2)c2cc(Cl)ccc2OC)cc1OC`, -21.9%.

`O=C(Nc1ccc(N2CCOCC2)cc1)c1ccc2nc(-c3ccco3)c(-c3ccco3)nc2c1`: the cytotoxicity was -9.4%. For the molecule `CCOc1ccccc1-n1nnnc1SCC(=O)Nc1cc2oc3ccccc3c2cc1OC`, the cytotoxicity was 43.6%. Turning to `CCOC(=O)c1c(CN2CCCCC2)n(C)c2cc(Br)c(OC)cc12`, the cytotoxicity is 8.3%. The same measure for `CCc1nnc(NC(=O)CSc2nnc(-c3ccccc3O)n2-c2ccc(C)cc2)s1`: -7.9%. With `COc1ccc(-c2cc3ccccc3n2CC(O)CN2CCN(CCO)CC2)cc1` (centres undefined), the cytotoxicity was 52.6% (active). The same measure for `c1nc(N2CCN(Cc3ccc4c(c3)OCO4)CC2)c2[nH]cnc2n1`: -4%. For `CCN1CCN(c2ncc3c(n2)CC(c2ccc(OC)c(OC)c2)CC3=O)CC1` (centres undefined) the value was 7.7%. For `Cc1c(C(=O)Nn2cnnc2)oc2ccccc12` the value was -26.6%. As for `COc1ccc(C(=O)N2CCN(C(=O)c3cc(OC)c(OC)c(OC)c3)CC2)cc1`, the cytotoxicity is 5.9%. For the molecule `O=C(Nc1ccc(O)cc1)c1ccc(C(=O)c2ccccc2)o1`, the cytotoxicity was -1.5%.
